Test results reported in the supplement of paper PMC11732987, “Enantioselective OTUD7B fragment discovery through chemoproteomics screening and high-throughput optimisation” (Communications Chemistry, 2025).

Assays:
Assay in all cases: log2 ratio of Biotin-Ahx-Ub-VS probe labelling (fragment/DMSO); higher = less target engagement (more negative = stronger competition), active = hit call of the paper (q ≤ 0.05, log2 ratio ≤ -1)
Conditions in all cases: compound concentration: 200 uM; treatment time: 3 h
[1] = molecular target: T1, USP42 (UniProt Q9H9J4)
T1 sequence (whole entry): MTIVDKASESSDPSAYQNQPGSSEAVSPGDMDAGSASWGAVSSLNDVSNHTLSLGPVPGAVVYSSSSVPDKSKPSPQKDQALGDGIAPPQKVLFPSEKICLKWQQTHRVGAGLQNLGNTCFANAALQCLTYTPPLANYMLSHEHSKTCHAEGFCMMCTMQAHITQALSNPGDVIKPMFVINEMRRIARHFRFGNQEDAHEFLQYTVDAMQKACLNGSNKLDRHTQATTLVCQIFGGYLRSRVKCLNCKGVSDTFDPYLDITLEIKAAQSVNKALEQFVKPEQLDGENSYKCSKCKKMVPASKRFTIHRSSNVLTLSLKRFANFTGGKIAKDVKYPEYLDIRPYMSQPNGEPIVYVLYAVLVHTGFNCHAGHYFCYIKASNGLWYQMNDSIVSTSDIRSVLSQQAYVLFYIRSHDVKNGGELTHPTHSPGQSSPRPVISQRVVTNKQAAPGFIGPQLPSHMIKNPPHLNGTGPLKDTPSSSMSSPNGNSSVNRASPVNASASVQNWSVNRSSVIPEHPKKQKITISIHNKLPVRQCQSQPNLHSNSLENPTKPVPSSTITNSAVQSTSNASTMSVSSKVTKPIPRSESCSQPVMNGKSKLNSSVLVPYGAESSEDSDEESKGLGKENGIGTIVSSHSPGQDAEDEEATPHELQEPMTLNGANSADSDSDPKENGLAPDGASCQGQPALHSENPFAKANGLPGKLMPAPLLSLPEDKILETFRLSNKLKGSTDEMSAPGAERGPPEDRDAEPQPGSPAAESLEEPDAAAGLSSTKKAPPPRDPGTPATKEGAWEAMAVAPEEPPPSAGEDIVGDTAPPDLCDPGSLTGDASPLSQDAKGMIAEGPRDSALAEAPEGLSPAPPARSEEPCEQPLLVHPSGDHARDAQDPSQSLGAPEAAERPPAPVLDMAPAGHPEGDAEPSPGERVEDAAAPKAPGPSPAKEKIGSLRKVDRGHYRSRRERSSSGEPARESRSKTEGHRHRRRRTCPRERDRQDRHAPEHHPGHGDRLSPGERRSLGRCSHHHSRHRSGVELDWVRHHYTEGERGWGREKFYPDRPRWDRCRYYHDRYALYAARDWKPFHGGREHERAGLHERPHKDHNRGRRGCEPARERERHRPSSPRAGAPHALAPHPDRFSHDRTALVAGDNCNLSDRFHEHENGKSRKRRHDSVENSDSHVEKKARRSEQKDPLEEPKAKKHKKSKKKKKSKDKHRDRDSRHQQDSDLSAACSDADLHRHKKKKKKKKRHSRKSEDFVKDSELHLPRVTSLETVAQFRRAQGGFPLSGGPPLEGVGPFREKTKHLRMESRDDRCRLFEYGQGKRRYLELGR
Method in brief: (§1)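 Labelled DUBs were enriched with NeutrAvidin, digested with LysC and trypsin, and run by diaPASEF LC-MS/MS. The labelling used Biotin-Ahx-Ub-VS at 0.5 µM final for 1 h on HEK293T lysate (495 µg per sample) previously treated in triplicate with fragment at 200 µM or vehicle for 3 h. Values are average log2 fragment/vehicle ratios by unpaired t-test on global-median-normalised Spectronaut quantities of proteins with ≥2 unique peptides.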

[2] = molecular target: USP46 (UniProt P62068)
USP46, sequence (P62068 whole entry): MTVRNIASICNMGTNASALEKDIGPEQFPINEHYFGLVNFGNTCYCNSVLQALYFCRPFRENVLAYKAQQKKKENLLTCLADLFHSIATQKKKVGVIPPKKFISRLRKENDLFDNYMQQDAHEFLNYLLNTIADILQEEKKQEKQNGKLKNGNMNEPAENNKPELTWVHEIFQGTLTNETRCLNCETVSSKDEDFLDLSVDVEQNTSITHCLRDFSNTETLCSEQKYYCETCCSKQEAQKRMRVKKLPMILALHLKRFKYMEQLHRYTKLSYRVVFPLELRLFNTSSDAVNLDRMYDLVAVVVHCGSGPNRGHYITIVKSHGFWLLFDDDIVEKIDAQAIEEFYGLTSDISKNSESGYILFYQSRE
Method in brief: as §1

[3] = molecular target: T2, USP47 (UniProt Q96K76)
T2 sequence (whole entry): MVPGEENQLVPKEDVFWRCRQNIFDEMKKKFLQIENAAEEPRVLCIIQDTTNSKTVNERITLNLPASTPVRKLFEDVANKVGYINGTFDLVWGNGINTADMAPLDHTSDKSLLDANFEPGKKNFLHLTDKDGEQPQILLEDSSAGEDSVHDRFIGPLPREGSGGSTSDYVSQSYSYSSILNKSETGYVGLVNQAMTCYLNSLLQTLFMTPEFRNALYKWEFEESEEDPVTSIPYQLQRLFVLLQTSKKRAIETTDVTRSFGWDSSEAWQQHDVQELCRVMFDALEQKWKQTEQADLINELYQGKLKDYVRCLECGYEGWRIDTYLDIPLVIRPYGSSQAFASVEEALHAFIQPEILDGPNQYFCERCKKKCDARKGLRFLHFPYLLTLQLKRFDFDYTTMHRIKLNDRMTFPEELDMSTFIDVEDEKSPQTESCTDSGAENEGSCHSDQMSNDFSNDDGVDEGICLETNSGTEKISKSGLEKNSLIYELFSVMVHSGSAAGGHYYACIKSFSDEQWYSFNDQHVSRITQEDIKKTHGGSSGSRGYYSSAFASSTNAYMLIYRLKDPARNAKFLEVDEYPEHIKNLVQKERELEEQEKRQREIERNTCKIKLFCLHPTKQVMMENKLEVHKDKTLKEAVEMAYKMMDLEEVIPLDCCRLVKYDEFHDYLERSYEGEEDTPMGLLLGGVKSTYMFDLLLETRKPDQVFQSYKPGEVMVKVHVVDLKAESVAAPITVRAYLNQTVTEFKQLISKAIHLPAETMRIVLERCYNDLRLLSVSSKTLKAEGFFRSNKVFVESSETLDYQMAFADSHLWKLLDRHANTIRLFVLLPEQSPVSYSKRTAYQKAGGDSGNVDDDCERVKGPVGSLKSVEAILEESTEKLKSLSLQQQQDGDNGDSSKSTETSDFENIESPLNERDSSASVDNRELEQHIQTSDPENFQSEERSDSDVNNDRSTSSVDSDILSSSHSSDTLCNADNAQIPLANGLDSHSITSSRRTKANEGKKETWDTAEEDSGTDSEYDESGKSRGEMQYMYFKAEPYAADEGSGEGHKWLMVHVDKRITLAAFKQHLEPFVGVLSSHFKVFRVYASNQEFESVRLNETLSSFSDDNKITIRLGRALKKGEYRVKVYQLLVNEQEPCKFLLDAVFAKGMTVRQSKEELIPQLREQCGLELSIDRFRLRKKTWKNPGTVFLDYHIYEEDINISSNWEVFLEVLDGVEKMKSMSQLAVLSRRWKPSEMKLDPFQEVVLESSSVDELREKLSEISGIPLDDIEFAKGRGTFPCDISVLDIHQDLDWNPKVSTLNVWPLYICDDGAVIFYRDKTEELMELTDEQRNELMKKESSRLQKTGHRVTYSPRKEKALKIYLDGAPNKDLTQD
Method in brief: as §1

[4] = molecular target: T3, USP48 (UniProt Q86UV5)
T3 sequence (whole entry): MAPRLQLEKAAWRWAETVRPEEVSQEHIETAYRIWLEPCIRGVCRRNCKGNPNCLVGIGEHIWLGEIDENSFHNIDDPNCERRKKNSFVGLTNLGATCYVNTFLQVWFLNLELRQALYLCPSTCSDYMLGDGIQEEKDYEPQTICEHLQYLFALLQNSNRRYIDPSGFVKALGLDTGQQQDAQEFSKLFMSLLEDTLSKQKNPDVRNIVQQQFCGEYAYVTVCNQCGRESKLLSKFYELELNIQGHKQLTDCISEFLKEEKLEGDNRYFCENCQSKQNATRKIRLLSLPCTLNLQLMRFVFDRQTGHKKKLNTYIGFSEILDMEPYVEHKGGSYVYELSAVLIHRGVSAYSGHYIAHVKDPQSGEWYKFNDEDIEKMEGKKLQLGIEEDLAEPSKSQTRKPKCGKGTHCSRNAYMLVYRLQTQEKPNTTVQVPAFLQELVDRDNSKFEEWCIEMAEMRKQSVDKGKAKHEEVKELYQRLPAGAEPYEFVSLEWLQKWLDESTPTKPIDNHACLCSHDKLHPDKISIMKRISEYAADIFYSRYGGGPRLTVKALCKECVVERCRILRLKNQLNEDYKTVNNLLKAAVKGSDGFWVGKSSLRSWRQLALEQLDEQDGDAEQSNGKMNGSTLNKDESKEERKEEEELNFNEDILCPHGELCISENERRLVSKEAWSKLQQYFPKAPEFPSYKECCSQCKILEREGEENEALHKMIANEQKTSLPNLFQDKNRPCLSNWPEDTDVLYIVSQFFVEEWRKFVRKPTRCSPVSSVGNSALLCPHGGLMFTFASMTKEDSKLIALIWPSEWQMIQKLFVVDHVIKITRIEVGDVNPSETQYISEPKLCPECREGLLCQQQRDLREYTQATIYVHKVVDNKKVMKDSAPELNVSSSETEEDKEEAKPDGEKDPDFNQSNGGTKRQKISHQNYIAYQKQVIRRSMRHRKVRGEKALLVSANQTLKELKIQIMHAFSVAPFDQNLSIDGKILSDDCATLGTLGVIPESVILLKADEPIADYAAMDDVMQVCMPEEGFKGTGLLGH
Method in brief: as §1

[5] = molecular target: T4, USP5 (UniProt P45974)
T4 sequence (whole entry): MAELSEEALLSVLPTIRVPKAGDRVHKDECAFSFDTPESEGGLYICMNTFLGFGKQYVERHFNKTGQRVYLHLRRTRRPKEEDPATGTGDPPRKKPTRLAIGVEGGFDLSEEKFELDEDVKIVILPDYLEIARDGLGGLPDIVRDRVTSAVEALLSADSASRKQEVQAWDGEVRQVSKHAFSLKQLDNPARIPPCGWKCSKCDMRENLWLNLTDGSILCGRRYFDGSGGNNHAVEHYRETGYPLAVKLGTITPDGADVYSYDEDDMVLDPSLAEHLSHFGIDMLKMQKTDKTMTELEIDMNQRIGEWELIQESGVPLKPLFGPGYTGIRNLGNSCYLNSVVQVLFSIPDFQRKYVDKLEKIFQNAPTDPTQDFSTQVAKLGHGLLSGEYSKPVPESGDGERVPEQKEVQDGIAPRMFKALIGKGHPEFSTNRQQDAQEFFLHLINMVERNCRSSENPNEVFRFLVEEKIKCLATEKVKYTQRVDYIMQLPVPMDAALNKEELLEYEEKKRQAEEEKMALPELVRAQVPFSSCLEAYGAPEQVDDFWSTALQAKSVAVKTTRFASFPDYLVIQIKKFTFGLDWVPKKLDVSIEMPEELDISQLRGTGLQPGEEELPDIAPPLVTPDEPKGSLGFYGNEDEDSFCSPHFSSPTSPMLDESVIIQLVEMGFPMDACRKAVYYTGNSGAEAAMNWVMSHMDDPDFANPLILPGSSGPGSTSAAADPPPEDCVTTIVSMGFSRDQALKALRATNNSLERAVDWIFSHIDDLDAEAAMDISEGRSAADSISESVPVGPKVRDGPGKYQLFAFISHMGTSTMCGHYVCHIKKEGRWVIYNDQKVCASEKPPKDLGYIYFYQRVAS
Method in brief: as §1

[6] = molecular target: USP54 (UniProt Q70EL1)
USP54, sequence (Q70EL1 whole entry): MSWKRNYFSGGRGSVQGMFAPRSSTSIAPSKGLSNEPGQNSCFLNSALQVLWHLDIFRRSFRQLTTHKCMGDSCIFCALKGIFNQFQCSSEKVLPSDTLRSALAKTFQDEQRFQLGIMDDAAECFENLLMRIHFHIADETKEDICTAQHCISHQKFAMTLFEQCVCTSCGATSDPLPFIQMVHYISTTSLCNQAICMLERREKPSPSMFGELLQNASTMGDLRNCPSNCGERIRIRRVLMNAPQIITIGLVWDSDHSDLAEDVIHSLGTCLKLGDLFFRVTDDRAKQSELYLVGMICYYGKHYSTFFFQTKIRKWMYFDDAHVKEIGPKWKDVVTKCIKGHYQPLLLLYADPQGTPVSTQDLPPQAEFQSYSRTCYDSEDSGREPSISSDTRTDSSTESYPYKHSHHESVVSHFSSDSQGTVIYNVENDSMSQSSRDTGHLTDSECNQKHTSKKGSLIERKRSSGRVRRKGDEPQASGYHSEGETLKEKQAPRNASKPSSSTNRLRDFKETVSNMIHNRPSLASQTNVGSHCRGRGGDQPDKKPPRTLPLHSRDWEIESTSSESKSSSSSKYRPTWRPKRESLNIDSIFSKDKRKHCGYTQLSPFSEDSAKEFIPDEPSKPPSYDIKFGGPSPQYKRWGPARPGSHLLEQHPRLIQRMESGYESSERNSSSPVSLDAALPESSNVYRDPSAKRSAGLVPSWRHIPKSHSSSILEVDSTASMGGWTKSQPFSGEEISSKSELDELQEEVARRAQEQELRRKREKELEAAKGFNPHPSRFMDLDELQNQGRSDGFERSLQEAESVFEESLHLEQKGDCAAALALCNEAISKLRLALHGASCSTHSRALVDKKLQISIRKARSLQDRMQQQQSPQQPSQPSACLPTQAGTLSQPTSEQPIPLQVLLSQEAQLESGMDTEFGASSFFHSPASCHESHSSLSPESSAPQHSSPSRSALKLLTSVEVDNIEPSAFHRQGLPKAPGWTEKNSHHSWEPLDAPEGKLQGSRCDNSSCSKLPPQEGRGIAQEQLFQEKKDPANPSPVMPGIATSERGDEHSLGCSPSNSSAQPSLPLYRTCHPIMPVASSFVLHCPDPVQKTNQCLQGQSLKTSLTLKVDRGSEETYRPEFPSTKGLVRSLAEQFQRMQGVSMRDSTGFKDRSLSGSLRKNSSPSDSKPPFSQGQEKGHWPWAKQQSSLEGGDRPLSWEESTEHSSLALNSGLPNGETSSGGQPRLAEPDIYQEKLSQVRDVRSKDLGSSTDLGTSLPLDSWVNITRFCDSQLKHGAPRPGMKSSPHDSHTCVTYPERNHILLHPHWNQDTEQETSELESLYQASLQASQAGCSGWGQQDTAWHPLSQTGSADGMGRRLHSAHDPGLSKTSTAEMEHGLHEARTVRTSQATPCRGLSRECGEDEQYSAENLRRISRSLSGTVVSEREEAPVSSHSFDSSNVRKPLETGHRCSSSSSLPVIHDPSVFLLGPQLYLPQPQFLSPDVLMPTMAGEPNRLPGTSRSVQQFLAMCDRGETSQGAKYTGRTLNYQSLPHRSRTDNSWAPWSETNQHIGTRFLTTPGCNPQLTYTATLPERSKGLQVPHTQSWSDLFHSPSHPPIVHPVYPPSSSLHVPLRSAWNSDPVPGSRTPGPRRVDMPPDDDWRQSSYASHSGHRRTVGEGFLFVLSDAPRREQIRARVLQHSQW
Method in brief: as §1

[7] = molecular target: USP7 (UniProt Q93009)
USP7, sequence (Q93009 whole entry, looked up): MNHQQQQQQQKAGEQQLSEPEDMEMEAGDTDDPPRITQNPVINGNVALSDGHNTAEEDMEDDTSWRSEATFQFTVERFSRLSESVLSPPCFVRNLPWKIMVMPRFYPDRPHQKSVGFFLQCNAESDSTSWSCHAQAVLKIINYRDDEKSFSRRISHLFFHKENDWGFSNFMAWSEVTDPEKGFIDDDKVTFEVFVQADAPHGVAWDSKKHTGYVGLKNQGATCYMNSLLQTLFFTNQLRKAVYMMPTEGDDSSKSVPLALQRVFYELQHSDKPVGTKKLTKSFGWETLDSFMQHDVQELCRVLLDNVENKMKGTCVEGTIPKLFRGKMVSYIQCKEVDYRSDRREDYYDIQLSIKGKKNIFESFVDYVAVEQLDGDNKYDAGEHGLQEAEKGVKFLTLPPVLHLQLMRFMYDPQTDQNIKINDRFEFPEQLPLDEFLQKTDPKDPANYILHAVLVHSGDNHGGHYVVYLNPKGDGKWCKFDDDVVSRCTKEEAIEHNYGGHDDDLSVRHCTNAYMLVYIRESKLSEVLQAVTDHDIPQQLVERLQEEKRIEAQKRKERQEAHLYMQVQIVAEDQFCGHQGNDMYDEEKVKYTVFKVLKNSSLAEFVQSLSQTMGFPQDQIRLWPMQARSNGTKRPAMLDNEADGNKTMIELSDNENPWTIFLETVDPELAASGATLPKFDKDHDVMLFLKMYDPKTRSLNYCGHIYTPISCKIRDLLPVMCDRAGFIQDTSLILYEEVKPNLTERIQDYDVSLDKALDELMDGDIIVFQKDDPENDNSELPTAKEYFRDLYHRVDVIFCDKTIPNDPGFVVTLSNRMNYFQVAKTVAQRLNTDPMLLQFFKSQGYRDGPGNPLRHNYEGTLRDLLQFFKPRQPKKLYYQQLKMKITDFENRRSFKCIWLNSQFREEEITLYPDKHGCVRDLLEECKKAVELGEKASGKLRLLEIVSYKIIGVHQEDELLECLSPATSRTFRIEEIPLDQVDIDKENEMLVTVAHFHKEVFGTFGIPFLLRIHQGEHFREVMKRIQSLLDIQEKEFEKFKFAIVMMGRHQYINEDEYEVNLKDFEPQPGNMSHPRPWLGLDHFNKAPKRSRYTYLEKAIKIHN
Method in brief: as §1

[8] = molecular target: T5, USP8 (UniProt P40818)
T5 sequence (whole entry): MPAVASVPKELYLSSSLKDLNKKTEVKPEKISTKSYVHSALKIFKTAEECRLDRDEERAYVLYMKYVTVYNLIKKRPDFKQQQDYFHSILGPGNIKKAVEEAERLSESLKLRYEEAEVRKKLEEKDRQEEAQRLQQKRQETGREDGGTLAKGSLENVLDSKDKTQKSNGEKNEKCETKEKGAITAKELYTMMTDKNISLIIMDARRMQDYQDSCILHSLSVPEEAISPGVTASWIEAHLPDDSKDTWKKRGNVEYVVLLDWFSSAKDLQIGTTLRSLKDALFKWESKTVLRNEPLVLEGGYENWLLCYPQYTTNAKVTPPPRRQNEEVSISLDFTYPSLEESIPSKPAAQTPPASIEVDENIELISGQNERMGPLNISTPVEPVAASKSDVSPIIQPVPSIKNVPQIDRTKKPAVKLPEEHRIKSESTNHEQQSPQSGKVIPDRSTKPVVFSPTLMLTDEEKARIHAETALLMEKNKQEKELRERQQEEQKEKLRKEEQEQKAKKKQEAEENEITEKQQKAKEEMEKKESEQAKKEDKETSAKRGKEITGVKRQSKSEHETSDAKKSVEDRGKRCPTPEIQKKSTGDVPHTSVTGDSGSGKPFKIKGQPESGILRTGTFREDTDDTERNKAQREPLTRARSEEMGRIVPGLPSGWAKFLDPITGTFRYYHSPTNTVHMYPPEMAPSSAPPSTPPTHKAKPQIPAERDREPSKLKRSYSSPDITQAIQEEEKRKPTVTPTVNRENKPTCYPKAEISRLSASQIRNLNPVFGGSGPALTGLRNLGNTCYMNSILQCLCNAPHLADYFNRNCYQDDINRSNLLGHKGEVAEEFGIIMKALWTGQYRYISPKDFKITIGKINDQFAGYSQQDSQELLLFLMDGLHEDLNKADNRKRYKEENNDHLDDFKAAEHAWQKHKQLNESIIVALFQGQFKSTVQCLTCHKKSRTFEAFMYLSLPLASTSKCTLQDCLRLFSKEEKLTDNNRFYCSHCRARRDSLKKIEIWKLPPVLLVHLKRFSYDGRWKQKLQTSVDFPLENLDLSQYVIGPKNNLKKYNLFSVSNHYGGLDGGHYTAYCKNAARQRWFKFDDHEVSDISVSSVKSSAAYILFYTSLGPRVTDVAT
Method in brief: as §1

[9] = molecular target: USP9X (UniProt Q93008)
Method in brief: as §1

[10] = molecular target: UniProt O00487
UniProt O00487, sequence (O00487 whole entry): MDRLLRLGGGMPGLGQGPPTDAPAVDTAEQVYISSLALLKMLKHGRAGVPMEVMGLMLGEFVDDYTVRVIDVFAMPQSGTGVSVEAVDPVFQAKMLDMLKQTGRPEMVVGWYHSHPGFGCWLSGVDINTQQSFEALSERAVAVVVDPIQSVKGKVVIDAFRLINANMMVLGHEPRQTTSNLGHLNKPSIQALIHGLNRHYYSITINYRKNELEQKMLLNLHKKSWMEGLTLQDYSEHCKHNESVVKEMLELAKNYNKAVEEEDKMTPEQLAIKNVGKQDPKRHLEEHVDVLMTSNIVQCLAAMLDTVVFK
Method in brief: as §1

Measured: log2 ratio of Biotin-Ahx-Ub-VS probe labelling

N#Cc1ccc(CNC(=O)CCl)cc1
inactive: [1] 0.0438 | [2] 0.111 | [3] 0.323 | [4] -0.167 | [5] 0.0355 | [6] 0.446 | [7] -0.073 | [8] -0.338 | [9] -0.0142 | [10] -0.00705
